Hits are enriched below; roughly 12% of the tested compounds scored in any of these assays.
G9a inh – qHTS Assay for Inhibitors of Histone Lysine Methyltransferase G9a. Histone-lysine N-methyltransferase EHMT2 (Homo sapiens), Q96KQ7. G9a H3K9 monomethylation, AlphaScreen, 2 h. Potency, µM (series often up to 102 µM), for inactives: at the top dose activity, negative = inhibition, actives largely listed as inhibitors. 350,000 tested, 8.8% active; also: % is scaled to controls: 0 for no effect and ±100 for the full control effect; nearly all actives have a fitted effect of over 75% in size
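Readings reflect AlphaScreen signal from monomethyl-H3K9 antibody detection. HMT at 20 nM; substrate b-H3K9 500 nM; cofactor SAM 20 uM; 2 h RT reaction; compounds tested as titrations in qHTS with 15 min preincubation.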
BAZ2B block – qHTS Assay for Inhibitors of BAZ2B. AlphaScreen BAZ2B-H3K14Ac peptide displacement. Potency, µM (series often up to 114 µM), for the others: at the top dose activity change, negative = inhibition, most hits filed as inhibitors. AID 504333, 2011. 360,000 tested, 4.4% active. Bromodomain adjacent to zinc finger domain protein 2B (Homo sapiens), Q9UIF8; also: % is scaled to controls: 0 for no effect and ±100 for the full control effect; nearly all actives have a fitted effect of over 60% in size
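Compounds, titrated to a top concentration of 110 uM, were incubated 30 min at room temperature with preformed BAZ2B/acetyl-K14 H3 peptide complex (50 nM each). Proximity signal was measured by AlphaScreen after 20 min with beads.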
Sfp inh – qHTS Assay for Inhibitors of Bacillus subtilis Sfp phosphopantetheinyl transferase (PPTase); 4'-phosphopantetheinyl transferase ffp (Bacillus subtilis), Q9F4F7; Biochemical Sfp PPTase activity, qHTS; Potency, µM, inactives show largest response in the series, negative = inhibition, usual class: inhibitors; 310,000 tested, 3.5% active;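 also: the enzyme is Sfp with the accession as filed and its product quenches rhodamine fluorescence; 0% = enzyme reaction without inhibitor and -100% = no enzyme wells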
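Buffer: 50 mM Hepes-Na pH 7.6, 10 mM MgCl2, 0.01% Nonidet P-40, 0.01% BSA. Enzyme 15 nM, pre-exposed to compound 15 min; substrates then added and fluorescence change tracked over 30 min.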
HP1b chromo inh – HTS for Inhibitors of HP1-beta Chromodomain Interactions with Methylated Histone Tails; AlphaScreen HP1-beta / biotin-H3K9me3 peptide binding; Chromobox protein homolog 1 (Homo sapiens), P83916; Potency, µM (top dose mostly 114 µM), for the others: at the highest dose activity change, negative = inhibition, usual class: inhibitors; 390,000 tested, 0.56% active; also: nearly all actives have a fitted effect of over 70% in size
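HP1-beta protein (50 nM final) preincubated 30 min at room temperature with biotinylated H3(1-18)K9me3 peptide (50 nM) in PBS pH 7.4, 0.01% Tween-20, then compound added for 30 min. AlphaScreen streptavidin donor/nickel chelate acceptor beads (10 ug/mL final), 30 min dark, luminescence read.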
L3MBTL1 inh – qHTS Assay for the Inhibitors of L3MBTL1; Potency, µM (highest dose often 57.1 µM), inactives show at the top dose activity, negative = inhibition, actives largely listed as inhibitors; AlphaScreen L3MBTL1–H3K9me1 peptide binding; 230,000 tested, 0.66% active; also: % is scaled to controls: 0 for no effect and ±100 for the full control effect; nearly all actives have a fitted effect of over 60% in size
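AlphaScreen assay: L3MBTL1 (50 nM final) was preincubated 30 min at room temperature with biotinylated H3(1-15)K9me1 peptide (75 nM final), then 30 min with library compounds; streptavidin donor and nickel chelate acceptor beads (10 ug/mL final) added, 30 min dark.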
JMJD2A Tudor – qHTS Assay for Inhibitors of JMJD2A-Tudor Domain; Lysine-specific demethylase 4A (Homo sapiens), O75164; Potency, µM (series often up to 114 µM), inactives show at the top dose activity change, negative = inhibition, most hits filed as inhibitors; 390,000 tested, 4.4% active; AID 504339, 2011; AlphaScreen JMJD2A-Tudor / H3K4me3 peptide binding; also: % is scaled to controls: 0 for no effect and ±100 for the full control effect; nearly all actives have a fitted effect of over 50% in size
Target sequence (O75164 whole entry, looked up, the tested form may be a part): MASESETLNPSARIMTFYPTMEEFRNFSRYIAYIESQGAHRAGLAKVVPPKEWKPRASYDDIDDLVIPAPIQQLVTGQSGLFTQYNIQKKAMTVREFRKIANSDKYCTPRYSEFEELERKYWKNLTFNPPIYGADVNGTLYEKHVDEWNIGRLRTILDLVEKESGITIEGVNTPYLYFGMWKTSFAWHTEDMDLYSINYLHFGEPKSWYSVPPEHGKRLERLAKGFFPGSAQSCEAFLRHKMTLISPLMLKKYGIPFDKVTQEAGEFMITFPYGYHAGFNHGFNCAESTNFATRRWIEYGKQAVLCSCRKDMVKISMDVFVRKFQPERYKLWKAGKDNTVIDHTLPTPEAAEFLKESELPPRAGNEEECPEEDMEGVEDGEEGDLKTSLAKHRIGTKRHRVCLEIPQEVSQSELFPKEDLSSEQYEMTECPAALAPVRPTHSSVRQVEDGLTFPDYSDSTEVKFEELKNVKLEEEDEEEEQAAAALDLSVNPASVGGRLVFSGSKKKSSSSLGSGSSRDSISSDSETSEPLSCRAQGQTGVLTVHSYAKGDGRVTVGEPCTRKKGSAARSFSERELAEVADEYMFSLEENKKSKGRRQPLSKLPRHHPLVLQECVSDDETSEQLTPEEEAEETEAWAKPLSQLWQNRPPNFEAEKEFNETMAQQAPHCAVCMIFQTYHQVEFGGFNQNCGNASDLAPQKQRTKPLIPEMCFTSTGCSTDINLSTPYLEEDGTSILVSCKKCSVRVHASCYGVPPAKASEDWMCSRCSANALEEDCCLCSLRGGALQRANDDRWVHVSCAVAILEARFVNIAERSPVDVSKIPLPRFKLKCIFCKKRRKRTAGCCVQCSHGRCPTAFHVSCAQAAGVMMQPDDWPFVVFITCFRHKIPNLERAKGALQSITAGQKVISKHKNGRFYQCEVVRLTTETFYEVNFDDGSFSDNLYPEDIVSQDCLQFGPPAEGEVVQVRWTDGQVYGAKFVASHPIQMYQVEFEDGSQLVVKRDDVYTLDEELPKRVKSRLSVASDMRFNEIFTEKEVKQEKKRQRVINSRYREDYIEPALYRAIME
An asterisk follows results filed as active; ? = inconclusive; / = no result shown; [ ] = remark or other dose. Calls follow the shape of the dose curve; as a rule, active = well fitted curve in the direction sought with a large enough effect; inconclusive = small, poorly fitted or top-dose-only effect, or another doubt; inactive = no such curve, though single readings can be large; an effect the other way counts as inactive or inconclusive. Potency is read from the fitted curve at half-maximal effect.

SMILES | G9a inh | BAZ2B block | Sfp inh | HP1b chromo inh | L3MBTL1 inh | JMJD2A Tudor
COc1ccccc1COCC(O)CNCC1(N2CCCCC2)CCCCC1 (stereo not drawn) | 4.5µM* | ? | -22% | ? | -3% | 1.8µM*
CCOC(=O)c1ccccc1NC1c2ccccc2C(=O)N1C1CCN(C(=O)OCC)CC1 (stereo not drawn) | 40µM* | -26% | -7% | 18% | ? | -19%
CC(=O)c1cc2c(cc1NC(=O)CN1CCCCCCC1)OCO2 | 10µM* | 50µM* | -25% | ? | -5% | ?
Clc1ccc(-c2csc(N/N=C/c3ccc4c(c3)OCO4)n2)cc1 | 40µM* | -10% | -21% | 14% | -1% | -25%
CN(C)c1nc(C(F)(F)F)cc(=O)[nH]1 | 8% | -12% | 13% | 22% | 3% | -10%
CC1CC(C)CN(CC(=O)Nc2ccc3c(c2)OCCO3)C1 (stereo not drawn) | -43%[12.7 µM] | 79µM* | -21% | ? | -3% | 0.89µM*
CCCN1C(=O)/C(=C/c2ccc(C)o2)NC1=S | 7.9µM* | ? | 20µM* | / | / | /
Cc1cc2c(cc1C)[n+](C)cn2CC(O)COCc1ccccc1 (stereo not drawn) | 5.6µM* | 7% | -3% | 5% | -1% | ?
CC1CCN(C(=S)c2ccccc2O)CC1 | ? | -1% | 28µM* | ? | -18% | ?
CCc1nnc(NC(=O)c2cc(=O)c3cc(C)c(C)cc3o2)s1 | -8%[59 µM] | -4% | / | 27% | / | -2%
CC(C)CC(NC(=O)NC(CCC(=O)O)C(=O)O)C(=O)O (stereo not drawn) | / | / | -5% | / | / | /
CN1CCN(CC#CC(C)(O)C2CC3C=CC2C3)CC1 (stereo not drawn) | 22µM* | ? | -2% | 22% | 5% | 50µM*
CCn1c2c(c(=O)n3ncc(C(=O)N4CCN(c5ccc(C(C)=O)cc5)CC4)c13)CN(Cc1ccc(OC)cc1)CC2 | 2%[59 µM] | -25% | / | 36%[57 µM] | / | -34%
O=C(CCC(=O)c1ccc(Cl)s1)Nc1ncccc1O | ? | 56µM* | / | 3% | -16% | 56µM*
Cn1c(=O)c(-c2ccccc2)nc2cnc(N3CCOCC3)nc21 | 15%[0.501 µM] | / | -7% | / | / | /
Cc1ccc(Cl)cc1NC(=O)CN1C=NS(=O)(=O)c2ccccc21 | 3%[59 µM] | 0% | / | 8% | / | -10%
O=[N+]([O-])c1cc(-c2nnc(Nc3ccc(O)cc3)c3ccccc23)ccc1N1CCOCC1 | 20µM* | ? | -10% | ? | -10% | ?
Cc1nc2c(-c3ccccc3)c(C)nn2c(C)c1CCC(=O)N1CCN(c2ccc(F)cc2)CC1 | -4%[59 µM] | -24% | / | 22% | / | -21%
COC(=O)NC(c1ccc2c(c1)OCO2)C(C(=O)OC)C(=O)OC (stereo not drawn) | / | / | 14% | / | / | /
COc1ccc(NC(=O)Cc2ccccc2F)cc1S(=O)(=O)N1CCCCC1 | 0.32µM* | 0% | / | 43% | 6% | 1%
Cc1ccc(C(=O)c2cn(Cc3ccc(F)cc3)c3nc(C)ccc3c2=O)cc1 | -41%[59 µM] | 3% | / | 23% | / | -10%
CC(C)c1ccc(NC(=O)c2ccc(CN3CC(=O)N4CCCCC4C3=O)cc2)cc1 (stereo not drawn) | -24%[59 µM] | -4% | / | 8% | / | -9%
COc1ccc(Br)cc1CNC(C)c1ccccc1 (stereo not drawn) | -10%[59 µM] | -3% | 9% | 40% | 13% | -25%
Nn1c(CSc2ccccn2)nc2ccccc2c1=O | 40µM* | 5% | -8% | 36% | / | -2%
CCC(C)(Oc1ccc(C2(c3ccc(OC(C)(CC)C(=O)O)cc3)CCCCC2)cc1)C(=O)O (stereo not drawn) | -5%[12.7 µM] | / | 25% | / | / | /

Compound activity (PubChem BioAssay)
